Measurements as given in ChEMBL document CHEMBL4513146, “CO-ADD screening of Karazin Kharkiv National University (Ukraine) compounds”.
Measured potencies and affinities stand elsewhere.

tested on: Escherichia coli; details: Concentration 32 ug.mL-1;; ASSAY_TEST Inhibition of Bacterial Growth; detection method Absorption (OD600); MEDIA CAMHB; plate type 384well; NBS; CORNING #3640; time 18 hr

Compound | Inhibition
Cc1ccc(C)c(NC(=O)Cn2nc3c(Sc4ccccc4)nccn3c2=O)c1 | -5.56%
Cc1ccc(-n2ccn3c(=O)n(Cc4cccc(Cl)c4)nc3c2=O)cc1C | 0.11%
COc1ccc(NC(=O)Cn2nc3ccc(SCc4ccc(Cl)cc4)nn3c2=O)cc1 | -10.26%
O=C(Cn1nc2c(N3CCN(c4ccccc4)CC3)nccn2c1=O)Nc1ccc2c(c1)OCO2 | 0.21%
O=C(CSc1nnc2c3cc(-c4ccc(F)cc4)nn3ccn12)Nc1ccccc1C(F)(F)F | -13.58%
Cc1ccc(-c2cc3c4nnc(SCC(=O)Nc5cccc(Cl)c5C)n4ccn3n2)cc1 | -2.31%
CCc1nnc2c(=O)n(CC(=O)Nc3cc(Cl)ccc3Cl)c3ccccc3n12 | -5.86%
COc1ccc(NC(=O)Cn2nc3ccc(Sc4ccccc4)nn3c2=O)cc1 | -10.85%
COc1cccc(NC(=O)Cn2nc3c4c5c(sc4ncn3c2=O)CCCC5)c1 | -1.99%
O=C(CSc1nnc2c(=O)n(-c3ccccc3)ccn12)Nc1ccc2c(c1)OCO2 | -2.5%
Cc1ccc(-c2ccc3nn(CC(=O)N4CCN(c5ccc(F)cc5)CC4)c(=O)n3n2)cc1C | -8.27%
COc1cc(NC(=O)Cn2nc3c(Oc4ccccc4)nccn3c2=O)cc(OC)c1OC | 1.16%
CSc1cccc(NC(=O)Cn2nc3c(Sc4ccccc4)nccn3c2=O)c1 | -10.44%
COc1ccc(NC(=O)CSc2nnc3c(=O)n(-c4ccccc4OC)ccn23)cc1Cl | -0.75%
CCc1ccc(Cn2c(=O)c3sccc3n3c(=O)n(Cc4c(F)cccc4Cl)nc23)cc1 | -8.75%
CC(=O)c1ccc(N2CCN(C(=O)CCc3nnc4c5cc(-c6ccccc6)nn5ccn34)CC2)cc1 | 2.66%
C=Cc1ccc(CN(c2ccc3c(c2)OCO3)S(=O)(=O)c2ccc3nncn3c2)cc1 | -6.77%
O=C(Cn1nc2ccc(Sc3ccccc3)nn2c1=O)Nc1ccc(Cl)cc1 | 0.83%
COc1ccccc1-n1ccn2c(SCc3ccccc3Cl)nnc2c1=O | -4.4%
Cc1nnc2c(SCC(=O)Nc3ccc(F)cc3F)nc3ccccc3n12 | 2.93%

Compound | Inhibition
O=c1n(Cc2nc(-c3ccc(OC(F)(F)F)cc3)no2)nc2ccc(-c3ccccc3)nn12 | -5.47%
O=c1n(Cc2cccc(C(F)(F)F)c2)nc2ccc(S(=O)(=O)N3CCCCC3)cn12 | 0.28%
CCOc1ccccc1NC(=O)Cn1nc2c3cc(-c4ccc(OC)cc4)nn3ccn2c1=O | 5.35%
CSc1cccc(NC(=O)Cn2nc3c(Oc4cc(C)cc(C)c4)nccn3c2=O)c1 | -5.29%
COc1ccc(N(Cc2cccc(F)c2)S(=O)(=O)c2ccc3nnc(C)n3c2)cc1 | -14.24%
CCOC(=O)c1ccccc1NC(=O)Cn1nc2c3sc(N4CCCC4)nc3ncn2c1=O | -3.52%
O=c1n(Cc2cccc(C(F)(F)F)c2)nc2c(S(=O)(=O)N3CCCCC3)cccn12 | -3.78%
CCc1nnc2c(SCC(=O)Nc3ccc(Br)cc3)nc3ccccc3n12 | 0.98%
CCCc1nnc2c(=O)n(CC(=O)Nc3ccc(C(C)=O)cc3)c3ccccc3n12 | 1.52%
Cc1cc(C)cc(N(Cc2c(F)cccc2Cl)S(=O)(=O)c2cccn3cnnc23)c1 | -4.41%
CC(C)c1ccc(NC(=O)CSc2nnc3c(=O)n(-c4ccccc4)ccn23)cc1 | -7.12%
CC(C)c1ccc(N(Cc2ccccc2)S(=O)(=O)c2cccn3cnnc23)cc1 | -8.68%
O=C(Cn1nc2c(Oc3ccccc3)nccn2c1=O)Nc1ccc(Cl)cc1 | -4.75%
Cc1ccc(-c2noc(Cn3nc4ccc(-c5ccccc5)nn4c3=O)n2)cc1 | -11.36%
Cc1cc(C)cc(NC(=O)Cn2nc3n(C)c(=O)c4c(c(-c5ccccc5)cn4C)n3c2=O)c1 | 1.88%
CC(C)CCNC(=O)CSc1nnc2c(=O)n(-c3ccc(F)cc3)ccn12 | -2.32%
O=C(Cn1nc2c(Oc3ccc(Cl)cc3)nccn2c1=O)Nc1ccc2c(c1)OCO2 | -7%
CCc1ccc(NC(=O)Cn2nc3c4cc(-c5ccc(C)c(C)c5)nn4ccn3c2=O)cc1 | -6.18%
COc1ccc(NC(=O)Cn2nc3c(Oc4ccccc4)nccn3c2=O)cc1 | -1.88%
COc1cccc(CN(c2ccc(F)c(F)c2)S(=O)(=O)c2ccc3nncn3c2)c1 | -13.18%
